From PubChem BioAssay (NCATS) come the findings set out here.

Each structure is given as a SMILES string. Results filed as inconclusive are left out. Activity calls are given as the source filed them. For most assays here, calls come from the whole dose curve; as a rule, active = well fitted curve in the direction sought with a large enough effect; inconclusive = small, poorly fitted or top-dose-only effect, or another doubt; inactive = no such curve, though single readings can be large; an effect the other way counts as inactive or inconclusive.

The nature of assay [1]: Immunotoxin (HA22) sensitization/mitigation study. Vehicle arm (PBS) (AID 1159510; call rule not given here; note: potency is the fitted concentration of half-maximal effect).
Assay [2] is described as follows: Immunotoxin (SS1P) sensitization/mitigation study. Vehicle arm (DMEM) (AID 1159513; call rule not given here; note: potency is the fitted concentration of half-maximal effect).
A short description of assay [3]: High-throughput drug toxicity screening in the BPDCN cell line Gen2.2 (AID 1224824; call rule not given here;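 note: cells exposed to compounds for 48 h before reading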). To be noted: Gen2.2 BPDCN cells; at 45.8 µM (top of the series). The essentials:
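CellTiter-Glo luminescence after 48 h compound exposure of Gen2.2 cells; percent activity set with DMSO as 100% and bortezomib (9.2 uM final) as 0%. Cells seeded at 500 per well, RPMI + 10% FBS, 37 °C.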

Assay [4] is described as follows: High-throughput drug toxicity screening in the BPDCN cell line Cal-1 (AID 1224825). The following applies: Cal-1 BPDCN cell viability, qHTS; at 45.8 µM (top of the series). The essentials:
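Exponentially growing Cal-1 cells, 500 per well in phenol red-free RPMI with 10% FBS, were exposed to compounds for 48 h at 37 °C, 5% CO2. Viability was read by CellTiter-Glo luminescence and normalised to DMSO (100%) and 9.2 uM bortezomib (0%).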

Assay [5] can be described thus: qHTS assay for measurement of the activity of small molecule inhibitors on Zika virus induced Caspase-3 activity in human iPSC derived neural progenitor cells (hNPCs) (AID 1224857). Note: % of control where 0% means no effect; nearly all actives have a fitted effect of over 65% in size. The essentials:
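Quantitative HTS format: human iPSC neural progenitors, 1 h compound pretreatment, ZIKV 2 FFU/cell for 6 h at 37 C. Percent inhibition derived from luminescent caspase-3/7 signal between uninfected and infected controls.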

Assay [6] in a line: qHTS assay for measurement of the activity of small molecule inhibitors on Zika virus induced Caspase-3 activity in human astrocytoma cells (AID 1224859).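 Note: plate controls were ZIKV-infected untreated cells for no effect and uninfected cells for full effect.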 Summed up: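 Readout is luminescence from Caspase-Glo 3/7 added after a 6 h ZIKV infection (2 FFU/cell) of compound-pretreated (1 h) SNB-19 cells; data expressed as % inhibition versus uninfected and infected wells.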
The nature of assay [7]: qHTS Screen of the MIPE 4.0 Collection Against Ewings Sarcoma (RDES) (AID 1259252). Note: potency is the fitted concentration of half-maximal effect; nearly all actives have a fitted effect of over 35% in size. Summed up: (§1)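 Measured: ATP luminescence (CellTiter-Glo) 10 min after reagent addition, following 48 h drug treatment. Relative luciferase units converted to percent activity, with no-cell wells as full and DMSO wells as zero inhibition.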
The nature of assay [8]: qHTS Screen of the MIPE 4.0 Collection Against Ewings Sarcoma (TC71) (AID 1259253). Note: potency is the fitted concentration of half-maximal effect; nearly all actives have a fitted effect of over 40% in size. Summed up: as §1
A short description of assay [9]: qHTS Screen of the MIPE 4.0 Collection Against Ewings Sarcoma (EW8) (AID 1259255). Note: potency is the fitted concentration of half-maximal effect; nearly all actives have a fitted effect of over 35% in size. Summed up:
as §1

Assay [10] is described as follows: qHTS Screen of the MIPE 4.0 Collection Against Ewings Sarcoma (TC32) (AID 1259256). Note: nearly all actives have a fitted effect of over 45% in size. Note: potency is the fitted concentration of half-maximal effect. The essentials: as §1
The conditions of assay [11]: Ebola virus entry cell assay, ratio channel.
Assay [12] in a line: qHTS assay to identify small molecule inhibitors of chordoma cells - UCH-1 (AID 1259355). Note: % is set by controls: 0 for no effect and ±100 for the full control effect; nearly all actives have a fitted effect of over 55% in size. Summed up:
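Luminescent ATP read-out (CellTiter-Glo, 30min at room temperature) measured viability of UCH-1 cells exposed for 48hr to test drugs at 15 concentrations, co-dosed with a five-agent combination of auranofin, camptothecin, doxorubicin, rubitecan and topotecan.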

Assay [13] in a line: qHTS assay to identify small molecule inhibitors of chordoma cells - UCH-2 (AID 1259356). Note: % is set by controls: 0 for no effect and ±100 for the full control effect.
The nature of assay [14]: Identifying Small Molecule Inhibitors of Pancreatic Cancer Stem Cells (A2780, Spheroid) (AID 1259357).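 Note: compound exposure lasted 48 h before the ATP luminescence read; 100% = DMSO treated cells and 0% = wells without cells.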 To be noted: Potency: A2780 spheroid viability. The essentials: (§2)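 Cytotoxicity read by CellTiter-Glo luminescence after 48 h compound exposure at 37C; percent activity scaled between DMSO-treated cells and cell-free wells. Spheroid formats used cells pre-formed 14 days in stem cell media on hydrogel.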

Assay [15] can be described thus: Identifying Small Molecule Inhibitors of Pancreatic Cancer Stem Cells (SN12C, Adherent) (AID 1259358).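 Note: cell survival measured after 48 h of compound exposure.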 The essentials:
(§3)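 After a 4 h attachment period, compounds were pinned into wells and cultures held 48 h under standard incubator conditions. Viability was then measured as CellTiter-Glo luminescence following 10 min at room temperature.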

Assay [16] in a line: Identifying Small Molecule Inhibitors of Pancreatic Cancer Stem Cells (Panc1, Spheroid) (AID 1259359).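 Note: compound exposure lasted 48 h before reading.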 Summed up: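 Adherent (2D) versus sphere (3D) formats; spheres generated 14 d in SCM beforehand. Compound transferred by pin tool after 4 h, 48 h incubation, CellTiter-Glo endpoint.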
The nature of assay [17]: Identifying Small Molecule Inhibitors of Pancreatic Cancer Stem Cells (SN12C, Spheroid) (AID 1259360).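 For viability (% of control): 100% = DMSO-treated cells and 0% = wells without cells.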 Note: potency is the fitted concentration of half-maximal effect. To be noted: Potency: SN12C spheroid viability. The essentials:
as §2

A short description of assay [18]: Identifying Small Molecule Inhibitors of Pancreatic Cancer Stem Cells (A278, Adherent) (AID 1259361).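 For viability (% of control): 100% = DMSO-treated cells and 0% = cell-free media-only wells.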 Note: nearly all actives have a fitted effect of over 35% in size. Summed up: as §3
A short description of assay [19]: Identifying Small Molecule Inhibitors of Pancreatic Cancer Stem Cells (Panc1, Adherent) (AID 1259362).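 For viability, % of control: compound exposure lasted 48 h before the viability read; plate controls were DMSO-treated cells for no effect and cell-free media wells for full effect.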 Note: potency is the fitted concentration of half-maximal effect. To be noted: Potency: viability. Summed up:
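Spheroids grown 14 days in stem cell media on hydrogel-coated nonadherent plates; 2D lines seeded directly. Compounds added after 4 h attachment, 48 h at 37C, 5% CO2; CellTiter-Glo luminescence normalized to DMSO (no inhibition) and no-cell wells (full inhibition).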

With `C[C@@H]1[C@@H](C(=O)C[C@H]2O[C@@H]3O[C@]4(C)CC[C@@H]5[C@H](C)CC[C@@H]([C@H]2C)[C@@]35OO4)O[C@@H]2O[C@]3(C)CC[C@H]4[C@H](C)CC[C@@H]1[C@@]24OO3`, the Potency in assay [1] is 0.0264 µM (active); in assay [2], 0.209 µM (active); in assay [7], 3.72 µM (active); in assay [8], 4.69 µM (active); in [9], 0.743 µM (active); in assay [10] it was 20.9 µM (active). Besides, the cell viability, % of control (lower = more cytotoxic) in assay [3] was 9%. In assay [4], this molecule returned a viability (% of control) of 7.82%. In addition, in assay [5], the Potency entry was “inactive”. Moreover, in [6], the outcome was inactive.
As for `Cn1c(CCCC(=O)O)nc2cc(N(CCCl)CCCl)ccc21`, the result in [11], in [6] and in assay [16] was inactive. Also, the Potency entry in [1], in [2], in assay [5], in assay [10], in assay [12] and in [13] was “inactive” throughout. Moreover, the Potency result in assay [14], in [15], in assay [17] and in assay [19] was “inactive” in each case. The same molecule had a cell viability, % of control (lower = more cytotoxic) in assay [3] of 53.7%. The same molecule had a viability (% of control) in [4] of 6.62%. Moreover, the Potency in [7] was 26.4 µM (active). In addition, the IC50 (viability decrease) result in assay [18] is “inactive”.
For the molecule `COc1cccc2c1C(=O)c1c(O)c3c(c(O)c1C2=O)C[C@@](O)(C(=O)CO)C[C@@H]3O[C@H]1C[C@H](N)[C@H](O)[C@H](C)O1`, the Potency in assay [1] was 0.0118 µM (active); in assay [2], 0.187 µM (active).
The corresponding values for `CN1CC(=O)N/C1=N/C(=O)Nc1cccc(Cl)c1` are “inactive” and “inactive”.
In the same order, the values of `CC(C)n1c(C=C[C@H](O)C[C@H](O)CC(=O)O)c(-c2ccc(F)cc2)c2ccccc21` are 8.33 µM (active) and 9.35 µM (active).
For `CC1(CN2CCC(n3c(=O)[nH]c4ccccc43)CC2)OCc2ccccc2-n2cccc21` (stereo not drawn), in [1], the Potency is 26.4 µM (active).
In the case of `CC(O)(CS(=O)(=O)c1ccc(F)cc1)C(=O)Nc1ccc(C#N)c(C(F)(F)F)c1` (stereo not drawn), the Potency entry in assay [2] and in assay [15] was “inactive” in each case. The cell viability, % of control (lower = more cytotoxic) in [3] was found to be 9.43%. Also, the viability (% of control) in [4] turned out to be 3.75%. The molecule was called inactive in assay [6]. Also, the Potency is 0.59 µM (active) in assay [7], 2.35 µM (active) in assay [8], 3.72 µM (active) in assay [9] and 2.64 µM (active) in assay [10].
`Cc1ncc(CNC(=O)N(CCCl)N=O)c(N)n1`: the Potency result in assay [5], in assay [12] and in [13] was “inactive” throughout. In addition, the molecule was called inactive in assay [6].
Consider `COC[C@H]1OC(=O)c2coc3c2[C@@]1(C)C1=C(C3=O)C2CCC(=O)[C@@]2(C)C[C@H]1OC(C)=O` (stereo partly drawn), for which the Potency in assay [1] is 5.9 µM (active); in assay [2], 16.6 µM (active); in assay [17], 18.7 µM (active); in [19] it was 0.296 µM (active). Further, in assay [6], the call was inactive. In addition, the Potency entry in assay [15] was “inactive”. Also, in assay [18], the IC50 (viability decrease) is 23.5 µM (active).
Consider `Oc1ccc(Cl)cc1Cc1ccccc1`, for which the Potency result in [5], in assay [12] and in [13] was “inactive” each time. Moreover, the outcome in [6] was inactive.
